Hit rate of the full screen: of about 52,000 compounds, about 1,700 (3.3%) were called active. No stated cut-off is given here; in the data, active means survival mostly below about 52% (no sharp cut-off); inactive means mostly above about 56%. Only a selection was taken, and actives are over-represented in it overall.
What follows are compounds tested on Wild type (assay: S. aureus survival, RN4220 and DeltatarO strains – OD600, teichoic acid synthesis inhibitors, primary screen (AID 463173)). Settings: S. aureus RN4220 wild type/DeltatarO growth, OD600, 18 h, hits give low values, screened at 18.75 µg/mL (by protocol).

Row | SMILES | survival
1 | O=C(Cc1ccccc1)Nc1sc2c(c1C(=O)Nc1cccc(Cl)c1)CCCCC2 | 91% (inactive)
2 | CCc1ccc(NC(=O)CC2C(=O)N(c3cccc(C)c3)C(=O)N2Cc2cccs2)cc1 (stereo not given) | -3% (active)
3 | CCOC(=O)c1ccc(N=C2NC(=O)/C(=C/c3ccc(N4CCOCC4)cc3)S2)cc1 | 107% (inactive)
4 | COC(=O)CNC(c1ccccc1)c1cc(Br)ccc1NC(=O)c1ccccc1 (stereo not given) | 62% (inactive)
5 | Cc1cnc(=O)[nH]c1SCC(=O)Nc1nc2ccccc2s1 | 89% (inactive)
6 | CC(CNC(=O)c1cc2cc(S(=O)(=O)N3CCCCC3)ccc2n1C)c1ccccc1 (stereo not given) | 55% (inactive)
7 | CCOC(=O)C(Cc1c[nH]c2ccccc12)NC(=O)COc1ccc(CC)cc1 (stereo not given) | 32% (inactive)
8 | CCCn1c2ccccc2c2cnn(CC(=O)NCCc3ccc(OCC)cc3)c(=O)c21 | -6% (active)
9 | CNS(=O)(=O)c1ccccc1C(=O)N/N=C/c1ccc(OC)c(OC)c1 | 102% (inactive)
10 | Cc1ccc(-c2nn3c(-c4ccc(C)cc4)nnc3c3ccccc23)cc1 | 20% (active)
11 | CCc1nc2c(cnn2-c2ccc(C)cc2)c(=O)n1-c1ccc(C)cc1 | 18% (active)
12 | Cn1nc(C(=O)N2CCN(c3cccc(Cl)c3)CC2)c2c1-c1ccccc1S(=O)(=O)C2 | 46% (inactive)
13 | O=C(/C=C/c1ccco1)ON1C(=O)c2ccccc2C1=O | 117% (inactive)
14 | O=C(Nc1cccc(C(F)(F)F)c1)c1ccc2snnc2c1 | 118% (inactive)
15 | COC(=O)c1sccc1S(=O)(=O)N(CC(=O)Nc1cccc(C)c1C)c1ccc(C)c(C)c1 | 69% (inactive)
16 | Cc1ccc(-n2nc(C)c3c(C(=O)NCc4ccccc4)cc(C4CC4)nc32)cc1 | 82% (inactive)
17 | O=c1[nH]c(SCc2cccc(Cl)c2)nc2c1CCC2 | 91% (inactive)
18 | COc1ccc(CNCCC(c2ccc3c(c2)OCO3)c2ccccc2OC)cc1 (stereo not given) | 25% (inactive)
19 | CCS(=O)(=O)Nc1ccc(-c2cn3ccsc3n2)cc1 | -1% (active)
20 | CC1=C(C(=O)OCC2CCCCC2)C(c2cccc(Cl)c2Cl)CC(=O)N1 (stereo not given) | 76% (inactive)
21 | COc1ccc(Cl)cc1NC(=O)CN1C(=O)C(C)(C)c2cc(S(=O)(=O)N3CCCCC3)ccc21 | 81% (inactive)
22 | Cc1cc[n+](CC(=O)N2CCCCC2)cc1 | 116% (inactive)
23 | CC(=O)N1CCc2cc(Br)cc(S(=O)(=O)CCC(=O)N3CCN(c4cccc(C)c4C)CC3)c21 | 77% (inactive)
24 | CCCCC(=O)Nc1ccc(NC(=O)C2CC2)nc1 | 101% (inactive)

Row | SMILES | survival
25 | O=C(Nc1cccc(Cl)c1)c1cc(-c2ccc3c(c2)OCCO3)on1 | 122% (inactive)
26 | Cc1nc2c(C(=O)N(C)Cc3ccccc3)c[nH]n2c(=O)c1Cc1ccc(Cl)cc1 | 94% (inactive)
27 | CCn1c2ccccc2c2cc(CN3CCN(Cc4ccco4)CC3)ccc21 | 104% (inactive)
28 | Cn1c(=O)c2c(nc(NCCc3ccccc3)n2Cc2ccc(Cl)cc2)n(C)c1=O | 74% (inactive)
29 | CCCc1nn2c(=O)cc(COC(=O)c3cccc(NC(=O)COc4ccc(F)cc4)c3)nc2s1 | 80% (inactive)
30 | CC(C)c1ccc(-c2nc(C(N)=O)c3c(n2)n(-c2ccc4c(c2)OCO4)c(=O)n3C)cc1 | 60% (inactive)
31 | Cc1ccc(S(=O)(=O)Nc2cc3c(cc2N2CCOCC2)n(C)c(=O)n3C)cc1 | 80% (inactive)
32 | Cc1ccc(N(Cc2cccs2)C(=O)c2ccccc2[N+](=O)[O-])cc1 | 82% (inactive)
33 | COc1cccc(NS(=O)(=O)c2ccc3c(c2)N(C)C(=O)CC(=O)N3C)c1 | 78% (inactive)
34 | Cc1ccc(-n2ncc(C(=O)N3CCN(c4ncccn4)CC3)c2C2CCN(C(=O)OC(C)(C)C)CC2)cc1 | 71% (inactive)
35 | O=C(NCCCN1CCCCC1)c1ccc2c(c1)sc1nc(-c3ccc(F)cc3)cn12 | 43% (inactive)
36 | CCOC(=O)c1ccc(NC(=O)CSc2nc(C)c(Cc3ccccc3)c(=O)[nH]2)cc1 | 80% (inactive)
37 | COCCNC(=O)CCn1c(=O)c2cc(OC)c(OC)cc2n(CC(=O)Nc2ccccc2OC)c1=O | 89% (inactive)
38 | Cc1ccc(C(=O)Nc2ccccc2)cc1S(=O)(=O)Nc1ccc(Br)cc1 | 7% (active)
39 | CCC(=O)C1=C(c2ccccc2)N(C(=O)CC)n2c(nnc2-c2ccccc2)S1 | -6% (active)
40 | CCc1nn2c(-c3ccccc3OC)ccnc2c1-c1ccc(F)cc1 | -11% (active)
41 | Cc1ccccc1CN1CCc2nc(N3CCN(c4ncccn4)CC3)ncc2C1 | 75% (inactive)
42 | COc1ccc(CNC(=O)Cn2nc(N3CCN(c4ccccc4)CC3)ccc2=O)c(OC)c1 | -4% (active)
43 | CCC(=O)NCc1nc2ccccc2n1Cc1ccccc1 | 106% (inactive)
44 | Nc1ccc(S(=O)(=O)N2CCSC2C(=O)O)cc1 (stereo not given) | 101% (inactive)
45 | CCOC(=O)c1cnc2c(OC)cccc2c1N1CCN(c2ccccc2F)CC1 | -14% (active)
46 | CCN1CCC(N(Cc2ccc(F)cc2)C(=O)Nc2cc(Cl)ccc2C(=O)OC)CC1 | 80% (inactive)
47 | Cc1ccccc1OCCCCn1c(C2CC(=O)N(c3ccccc3Cl)C2)nc2ccccc21 (stereo not given) | 59% (inactive)
48 | CCc1nc2nc(C)cc(Nc3ccc(OC)cc3OC)n2n1 | 75% (inactive)

Row | SMILES | survival
49 | CC1=C(C(=O)OCC2CCCCC2)C(c2ccc(Cl)cc2Cl)CC(=O)N1 (stereo not given) | 82% (inactive)
50 | On1c2c(c3c4nonc4ccc31)CCCC2 | 8% (active)
51 | O=C(CN1C=NS(=O)(=O)c2ccc(C(F)(F)F)cc21)Nc1cccc(C(F)(F)F)c1 | 76% (inactive)
52 | Cc1ccc(-n2nnc3c(sc4nc(C)c(C)cc43)c2=O)cc1Cl | 84% (inactive)
53 | Cc1cccc(-n2ncc3c(Nc4ccc(Oc5ccc(Cl)cc5)cc4)ncnc32)c1 | 88% (inactive)
54 | COc1ccccc1NC(=O)CN(C)S(=O)(=O)c1cccc2cccnc12 | 117% (inactive)
55 | COc1ccc(-c2cc(C(F)(F)F)nc(NCc3ccccc3)n2)cc1 | -5% (active)
56 | Cc1ccccc1Nc1c(-c2ccc(O)cc2)nc2c(C)cccn12 | 68% (inactive)
57 | Cc1nn2c(-c3ccco3)ccnc2c1-c1ccc(F)cc1 | 75% (inactive)
58 | Cc1c(C(=O)OC(C)C)sc(NC(=O)C2c3ccccc3Oc3ccccc32)c1C(=O)OC(C)C | 87% (inactive)
59 | COCCCNC(=O)c1ccc2c(c1)nc(C)n2-c1cccc(C)c1 | 69% (inactive)
60 | CCc1ccc(-n2nc3cc(C)c(NC(=O)c4cc(OC)cc(OC)c4)cc3n2)cc1 | 69% (inactive)
61 | COc1cccc(NC(=O)CC2C(=O)OCCN2Cc2ccccc2)c1 (stereo not given) | 161% (inactive)
62 | Cc1cn2c(=O)cc(COC(=O)c3ccc(NC(=O)COc4ccccc4F)cc3)nc2s1 | 85% (inactive)
63 | CC1C(=O)Nc2ccc(S(=O)(=O)Nc3ccccc3Br)cc2NC1=O (stereo not given) | 89% (inactive)
64 | COC(=O)c1ccccc1NC(=O)c1ccc(COc2ccccc2Cl)o1 | 68% (inactive)
65 | O=C(NCCc1ccccc1Cl)c1cc2ccccn2n1 | 140% (inactive)
66 | Cc1nc2nc(NC(=O)CC(C)C)[nH]n2c(=O)c1Cc1ccccc1 | 110% (inactive)
67 | COc1cc(C2Nc3ccccc3-c3cc(C)nn32)ccc1O (stereo not given) | 139% (inactive)
68 | Nc1n[nH]c(CCc2ccccc2)n1 | 121% (inactive)
69 | CC(C)(C)OC(=O)N1CCC(c2c(C(=O)N3CCN(c4ccccn4)CC3)cnn2-c2ccc(F)cc2F)CC1 | 71% (inactive)
70 | CCOC(=O)c1cnc2ccc(OC(F)(F)F)cc2c1Nc1ccccc1C(=O)O | 52% (inactive)
71 | CCCCCSc1nc2sc3c(c2c(=O)n1-c1ccccc1)CCN(C(C)=O)C3 | 58% (inactive)
72 | C=CCN1C=C/C(=C\C=C(C#N)C#N)c2ccccc21 | 102% (inactive)

Row | SMILES | survival
73 | Cc1ccc(-c2nc(N3CCCC(C)C3)c3ccccc3n2)cc1 (stereo not given) | -2% (active)
74 | Cc1ccc(NC(=O)c2cc(S(=O)(=O)NCCC3=CCCCC3)ccc2F)cc1C | -3% (active)
75 | Cc1cc(C(=O)N2CCN(c3cc(Cl)ccc3C)CC2)c2c(C)nn(-c3ccccc3)c2n1 | 136% (inactive)
76 | O=C(Nc1cccc(OCc2cc(=O)n3ccccc3n2)c1)Nc1cccc(C(F)(F)F)c1 | -6% (active)
77 | CCOC(=O)c1cnc2c(C)cc(C)cc2c1Nc1ccc(N2CCOCC2)cc1 | 15% (inactive)
78 | CCN(c1ccccc1)S(=O)(=O)c1cc(C(=O)Nc2ccc(Br)cc2)ccc1F | 1% (active)
79 | O=C(Cn1cc(S(=O)(=O)c2ccccc2)c(=O)c2cc3c(cc21)OCO3)Nc1ccc(Cl)cc1 | 65% (inactive)
80 | COc1cc(Nc2nc(SCc3ccccc3Cl)nc3ccccc23)cc(OC)c1 | 95% (inactive)
81 | Cc1ccc(CN2CCC(CNC(=O)Nc3ccccc3F)CC2)cc1 | 118% (inactive)
82 | CC(C)OCCCN(Cc1ccco1)C(=O)c1cc2c(s1)-c1ccccc1OC2 | 9% (active)
83 | Cc1cc(-n2c(C)nc3ccccc3c2=O)ccc1NC(=O)C(F)(F)F | 69% (inactive)
84 | Cc1ccc(CNC(=O)C2CCN(S(=O)(=O)c3cn(C)cn3)CC2)cc1 | 82% (inactive)
85 | CCOc1cc(C#N)c(NC(=O)c2cccc(S(=O)(=O)N3CCOCC3)c2)cc1OCC | 131% (inactive)
86 | Cc1cc(C)c(NC(=O)CN2c3ccccc3S(=O)(=O)c3ccccc32)c(C)c1 | 124% (inactive)
87 | COc1cccc(-c2ccc3c(N)c(C(=O)c4ccc(Br)cc4)sc3n2)c1 | 38% (inactive)
88 | COc1ccccc1C(=O)NCCn1cc(SCc2ccccc2Cl)c2ccccc21 | 28% (inactive)
89 | CN(C)CCNC(=O)c1ccc2c(c1)N(Cc1c(F)cccc1Cl)C(=O)c1ccccc1S2 | 105% (inactive)
90 | Cc1cc(C)cc(OCC(=O)Nc2c(C(=O)c3ccccc3)oc3ccccc23)c1 | 78% (inactive)
91 | C=CCN(CC=C)C(=S)Nc1ccc2nc(C)c(C)nc2c1 | 110% (inactive)
92 | CCc1ccccc1NC(=O)c1noc2c1CC(C(C)(C)C)CC2 (stereo not given) | -11% (active)
93 | Cc1ccc2nc(COc3ccccc3NC(=O)c3ccccc3F)cc(=O)n2c1 | 80% (inactive)
94 | CS(=O)(=O)N(CC(=O)N1CCCC1)c1cccc(Cl)c1Cl | 97% (inactive)
95 | COc1ccc(C(C)NC(=O)CN(c2cc(OC)ccc2OC)S(=O)(=O)c2ccccc2)cc1 (stereo not given) | 76% (inactive)

— PubChem BioAssay AID463173 (ICCB-Longwood Screening Facility, Harvard Medical School, 2010)
